In all, about 310,000 compounds went through this assay and about 14,000 (4.5%) showed an effect of 50% or more. Effects have a minus sign here. Shown is part of a subset that was picked to be rich in strong results.
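Note: peak tail current of the secondary pulse compared with the same well before compound.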

Sequence of human ether-à-go-go-related gene (hERG) potassium channel (Q12809 whole entry, looked up): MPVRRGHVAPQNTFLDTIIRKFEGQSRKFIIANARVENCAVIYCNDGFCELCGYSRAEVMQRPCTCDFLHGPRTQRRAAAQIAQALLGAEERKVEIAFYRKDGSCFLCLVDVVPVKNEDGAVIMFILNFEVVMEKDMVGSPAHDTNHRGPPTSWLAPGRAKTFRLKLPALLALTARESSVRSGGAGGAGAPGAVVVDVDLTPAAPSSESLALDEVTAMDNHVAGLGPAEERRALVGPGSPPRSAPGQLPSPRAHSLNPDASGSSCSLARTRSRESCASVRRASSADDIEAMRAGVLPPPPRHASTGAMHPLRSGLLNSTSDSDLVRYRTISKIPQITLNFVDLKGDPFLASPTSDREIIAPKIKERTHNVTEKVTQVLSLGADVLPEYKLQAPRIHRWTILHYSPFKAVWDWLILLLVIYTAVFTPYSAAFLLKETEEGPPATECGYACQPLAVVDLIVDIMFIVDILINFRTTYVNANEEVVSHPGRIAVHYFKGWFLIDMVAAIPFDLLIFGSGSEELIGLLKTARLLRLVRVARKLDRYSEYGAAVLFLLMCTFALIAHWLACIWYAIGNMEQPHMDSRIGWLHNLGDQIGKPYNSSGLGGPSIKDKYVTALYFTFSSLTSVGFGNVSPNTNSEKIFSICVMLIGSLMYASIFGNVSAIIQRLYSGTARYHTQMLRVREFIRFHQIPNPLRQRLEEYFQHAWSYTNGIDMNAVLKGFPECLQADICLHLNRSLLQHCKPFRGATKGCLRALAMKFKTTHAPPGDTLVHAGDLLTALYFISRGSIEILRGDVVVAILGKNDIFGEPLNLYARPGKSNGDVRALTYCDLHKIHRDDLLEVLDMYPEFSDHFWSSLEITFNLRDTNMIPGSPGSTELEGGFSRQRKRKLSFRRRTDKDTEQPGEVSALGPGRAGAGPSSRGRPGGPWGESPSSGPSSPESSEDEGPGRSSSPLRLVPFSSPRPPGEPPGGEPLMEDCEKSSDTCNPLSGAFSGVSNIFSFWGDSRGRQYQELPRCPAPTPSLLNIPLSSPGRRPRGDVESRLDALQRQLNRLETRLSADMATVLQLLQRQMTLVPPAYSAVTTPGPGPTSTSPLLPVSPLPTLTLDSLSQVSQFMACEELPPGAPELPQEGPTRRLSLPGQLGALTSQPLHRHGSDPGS

This test addresses human ether-à-go-go-related gene (hERG) potassium channel (human, UniProt Q12809). Briefly: primary screen, population patch clamp on CHO cells stably expressing hERG; higher = less effect of the substance.
With `CSc1nc2c(cc1C#N)CCCCC2`, the “hERG current change (%, negative = inhibition) at 10uM” value is listed as 7.65%. As to `O=C(c1cc(-c2ccccc2)nc2ccccc12)N1N=C(C(F)F)CC1(O)C(F)F` (stereo not drawn), the “hERG current change (%, negative = inhibition) at 10uM” value is -13.2%. As for `CC(NC(=O)CCC(=O)NCc1ccc(F)cc1)c1ccccc1` (stereo not drawn), the “hERG current change (%, negative = inhibition) at 10uM” value stood at 13.3%. For `COc1ccc(C2c3ccc(O)cc3Oc3ncn4nc(-c5ccncc5)nc4c32)cc1OC` (stereo not drawn) the value was 5.39%.

For `O=C(CSc1nnc(-c2ccccc2Cl)o1)Nc1ccccn1`, the “hERG current change (%, negative = inhibition) at 10uM” value is reported as 14.9%. Next, `CCOC(=O)C1CCN(C(=O)c2cccc(S(=O)(=O)N3CCc4ccccc43)c2)CC1`: -56.4%. As for `Brc1ccc(-c2nnc(-c3ccccc3)c(N3CCSCC3)n2)cc1`, the “hERG current change (%, negative = inhibition) at 10uM” value is on record as 4.62%. Take `N#Cc1ccc(-c2ccccc2)nc1Sc1ccc(F)cc1`: the “hERG current change (%, negative = inhibition) at 10uM” value came to 13.2%. In the case of `O=C(CSc1nc(-c2ccccc2F)nc2nc[nH]c12)Nc1c(Cl)cc(Cl)cc1Cl`, the “hERG current change (%, negative = inhibition) at 10uM” value was determined as -6.09%. Consider `CC(C)n1c(-c2ccco2)csc1=Nc1cccnc1`, for which the “hERG current change (%, negative = inhibition) at 10uM” value amounted to -10.3%. In the case of `O=C(CCC(=O)N1CCN(c2ccc(O)cc2)CC1)c1cccs1`, the “hERG current change (%, negative = inhibition) at 10uM” value is recorded as -3.11%. For `CCOC(=O)C1CCN(S(=O)(=O)c2ccc(C)c(C(=O)NC3CCCCC3)c2)CC1` the value was -55.8%; for `C=CCN(CC(=O)NCc1ccc(OC)cc1)C(=O)c1csnn1`, -16.7%.

In the case of `COc1cc(C(=O)OC2C[C@H]3CC[C@@H](C2)N3C)ccc1O` (stereo partly drawn), the “hERG current change (%, negative = inhibition) at 10uM” value came out at -7%. As for `O=C(c1cc([N+](=O)[O-])ccc1Cl)N1CCN(c2ccc([N+](=O)[O-])cc2)CC1`, the “hERG current change (%, negative = inhibition) at 10uM” value was -73.6%.

For `CC(=O)Nc1ccc(Sc2ccccc2C(=O)O)c(C(=O)O)c1`, the “hERG current change (%, negative = inhibition) at 10uM” value is 19.4%.

On to `CCOC(=O)C1CCN(C(C)C(=O)c2c(C)[nH]c3cc(C)ccc23)CC1` (stereo not drawn), for which the “hERG current change (%, negative = inhibition) at 10uM” value is listed as -76.7%. On to `CCC1CCCCN1Cc1ccc(CNS(=O)(=O)c2ccc3c(c2)oc(=O)n3C)o1` (stereo not drawn), for which the “hERG current change (%, negative = inhibition) at 10uM” value is -19.3%. `CCC(C)(C)n1nnnc1C(c1ccccc1)N1CCN(Cc2ccccc2)CC1` (stereo not drawn): the “hERG current change (%, negative = inhibition) at 10uM” value turned out to be -32%. In the case of `CCC(C)(C)NC(=O)C(c1ccc(OC)cc1)N(C(=O)CCC(=O)Nc1cc(C)on1)c1ccc(OC)cc1OC` (stereo not drawn), the “hERG current change (%, negative = inhibition) at 10uM” value was -7.89%. Consider `COc1cc(NC(N)=S)c(OC)cc1Cl`, for which the “hERG current change (%, negative = inhibition) at 10uM” value stood at 6.66%. For `Cc1nnc2ccc(Oc3ccc(-c4ccccc4)cc3)nn12` the value was -5.63%. As to `CC(C)(C)c1ccc(OCCCNC2CCCC2)cc1.O=C(O)C(=O)O`, the “hERG current change (%, negative = inhibition) at 10uM” value is given as -54.5%. With `CCCn1ncc(CN2CCC(C(=O)Nc3cccc(-c4cccc(F)c4)c3)CC2)c1C`, the “hERG current change (%, negative = inhibition) at 10uM” value was -71.7%.

As for `COc1cccc(-c2nc(CS(=O)(=O)CC(=O)NC3CC3)c(C)o2)c1`, the “hERG current change (%, negative = inhibition) at 10uM” value is given as 16.1%. In the case of `CCOc1ccc2nc(SCC(=O)N3CCN(C(=O)c4ccco4)CC3)sc2c1`, the “hERG current change (%, negative = inhibition) at 10uM” value is -66.2%.

Consider `O=C(Cc1ccc(Br)cc1)N1CCN(Cc2ccccc2)CC1`, for which the “hERG current change (%, negative = inhibition) at 10uM” value is on record as -30.9%. For `Cc1oc(-c2cccs2)nc1CN1CCC(C(=O)N2CCCC2)CC1` the value was -11.2%. On to `O=C(Nc1cccc(C(F)(F)F)c1)Oc1ccc(Cl)c2cccnc12`, for which the “hERG current change (%, negative = inhibition) at 10uM” value is 9.96%. `O=C(O)COc1ccccc1/C=N/NC(=O)CN1CCN(Cc2ccc(Cl)cc2)CC1`: the “hERG current change (%, negative = inhibition) at 10uM” value was determined as 10.7%. Turning to `CCCCNCCCOc1ccc(C)cc1Br.O=C(O)C(=O)O`, the “hERG current change (%, negative = inhibition) at 10uM” value is -35%. Next, `CN1CCc2c(sc3c2c(NCc2ccco2)nc2nnnn23)C1`: -71.8%; `Cc1ccc(CN2CCNC(=O)C2CC(=O)N(Cc2c(C)nn(C)c2C)C2CC2)o1` (stereo not drawn): 23.9%; `COc1ccc(O)c(-c2cc(-c3cccs3)[nH]n2)c1`: 0.169%. For `O=C(NCCN1CCCCC1)/C(=C/c1ccco1)NC(=O)c1ccccc1`, the “hERG current change (%, negative = inhibition) at 10uM” value was -40.6%.

As for `CCN(CC)N=Nc1ccc(S(=O)(=O)N2CCSC2C(=O)[O-])cc1.[K+]` (stereo not drawn), the “hERG current change (%, negative = inhibition) at 10uM” value was 28.2%.

As for `COc1ccc(C2CC(c3cccs3)=NN2C(=O)COC(=O)C2CCCCC2)cc1OC` (stereo not drawn), the “hERG current change (%, negative = inhibition) at 10uM” value is given as -18.1%.

Regarding `C/C(=N\NC(=O)c1ccco1)c1cc(Cl)sc1Cl`, the “hERG current change (%, negative = inhibition) at 10uM” value was -6.11%. On to `Cc1ccc(S(=O)(=O)N(CCCO)Cc2cc3c(C)ccc(C)c3[nH]c2=O)cc1`, for which the “hERG current change (%, negative = inhibition) at 10uM” value was -45.9%. For the compound `Cc1ccc(-n2nc(C)c3c(C)c(CCC(=O)O)c(C)nc32)cc1C`, the “hERG current change (%, negative = inhibition) at 10uM” value stood at 30.7%. Regarding `COc1nnc(-c2ccc(C)c(S(=O)(=O)NC(C)(C)CO)c2)c2ccccc12`, the “hERG current change (%, negative = inhibition) at 10uM” value is listed as -15.9%. Turning to `CC(=O)c1ccc(N2CCCC2)c(F)c1`, the “hERG current change (%, negative = inhibition) at 10uM” value is 1.88%. As for `CCOC(=O)N1CCN(Cc2nc(N)nc(Nc3ccc(C)cc3)n2)CC1`, the “hERG current change (%, negative = inhibition) at 10uM” value is on record as -57.2%. Turning to `C/C(=N\NC(=O)Cn1cc([N+](=O)[O-])cn1)c1ccc(O)cc1`, the “hERG current change (%, negative = inhibition) at 10uM” value came to -5.56%. As for `Cn1c(SCC(=O)Nc2ccccc2O)nnc1-c1ccco1`, the “hERG current change (%, negative = inhibition) at 10uM” value came out at -27.4%. As for `COc1ccc(C(=O)N2CCC(N3CCN(c4ccccc4)CC3)CC2)cc1.O=C(O)C(=O)O`, the “hERG current change (%, negative = inhibition) at 10uM” value was -57.6%. On to `CN(CC(=O)Nc1ccccc1Cl)C(=O)C1CCN(C(=O)c2ccc(Cl)cc2)CC1`, for which the “hERG current change (%, negative = inhibition) at 10uM” value is recorded as -35.1%. On to `COc1ccc(-c2csc(NC(=O)c3ccc(OCC(=O)N4CCOCC4)c(OC)c3)n2)cc1`, for which the “hERG current change (%, negative = inhibition) at 10uM” value is -48%. For the compound `CC(=O)Nc1ccc(Sc2ncccc2C(=O)Nc2ccc(F)cc2)cn1`, the “hERG current change (%, negative = inhibition) at 10uM” value is 13.9%. For the compound `O=C(c1ccc(Oc2ccc([N+](=O)[O-])cc2Cl)cc1)N1CCCC1`, the “hERG current change (%, negative = inhibition) at 10uM” value turned out to be -32.2%. In the case of `Cc1cc(C)n(CC(O)Cn2ccc3ccccc32)n1` (stereo not drawn), the “hERG current change (%, negative = inhibition) at 10uM” value is given as -12.5%. `CCOc1ccc(C2CC(=O)N(Nc3ccc([N+](=O)[O-])cc3[N+](=O)[O-])C2=O)cc1` (stereo not drawn): the “hERG current change (%, negative = inhibition) at 10uM” value was -51.7%.

Consider `O=C(NCc1cccnc1)C1CCN(S(=O)(=O)c2cccc(C(F)(F)F)c2)CC1`, for which the “hERG current change (%, negative = inhibition) at 10uM” value is on record as 2.69%. Next, `CN(C)CCN(C(=O)c1ccc2c(c1)CCCC2)c1nc2c(F)cccc2s1.Cl`: -14.6%; `CS/C(=N\S(=O)(=O)c1ccccc1)c1ccccc1`: 0.781%. Regarding `COC(CNC(=O)CNC(=S)N(CCCN1CCOCC1)Cc1cccs1)OC`, the “hERG current change (%, negative = inhibition) at 10uM” value is 6.42%. Regarding `CC(C)C(=O)Nc1c(-c2ccc(Cl)cc2)c(=O)c2ccccc2n1C`, the “hERG current change (%, negative = inhibition) at 10uM” value is 20.9%. On to `CC(=O)N1CCN(S(=O)(=O)c2cccc(C(=O)NCCc3ccc(Cl)cc3)c2)CC1`, for which the “hERG current change (%, negative = inhibition) at 10uM” value came to -12.1%. Consider `CCCCN1C2=NC(c3ccccc3)CN2c2ccccc21.Cl` (stereo not drawn), for which the “hERG current change (%, negative = inhibition) at 10uM” value is -69%. `COCCCNC(=O)CN(c1ccc(Cl)c(Cl)c1)S(C)(=O)=O`: the “hERG current change (%, negative = inhibition) at 10uM” value is -10.9%.

For the compound `O=C(COc1ccc(S(=O)(=O)NC2CCCCC2)cc1)NC1CC1`, the “hERG current change (%, negative = inhibition) at 10uM” value worked out at 3.4%.

With `Cn1c(=O)n(CCc2ccccc2)c(=O)c2c1nc1n2CCN1Cc1ccco1`, the “hERG current change (%, negative = inhibition) at 10uM” value is listed as -55.5%.

In the case of `O=C(Nc1ccc2snnc2c1)N1CCCCC1`, the “hERG current change (%, negative = inhibition) at 10uM” value was 11.9%. Consider `O=C(c1ccc(Br)o1)N1CCN(Cc2ccccc2Cl)CC1`, for which the “hERG current change (%, negative = inhibition) at 10uM” value is -12.6%. In the case of `COc1cc(CN2CCN(Cc3ccc(SC)cc3)CC2)cc(OC)c1O.O=C(O)C(=O)O`, the “hERG current change (%, negative = inhibition) at 10uM” value is listed as -67.9%. Next, `COCCN(CCOC)c1nc(-c2ccc(Cl)cc2)nc2ccccc12`: -5.82%.

The record behind these values is paper PMC4336329 (PLoS ONE, 2015).
